G9a block: qHTS Assay for Inhibitors of Histone Lysine Methyltransferase G9a; G9a H3K9 monomethylation, AlphaScreen, 2 h; 350,000 tested, 8.8% active; Histone-lysine N-methyltransferase EHMT2 (Homo sapiens), Q96KQ7; Potency, µM (series often up to 102 µM), for the others: top-dose activity, negative = inhibition, hits mostly inhibitors; also: % is scaled to controls: 0 for no effect and ±100 for the full control effect; nearly all actives have a fitted effect of over 75% in size
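AlphaScreen detection with an anti-monomethyl H3K9 antibody quantified product after a 2 h room-temperature reaction containing 500 nM biotinylated H3K9 peptide, 20 µM SAM and 20 nM enzyme, which had been preincubated 15 min with compound.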
BAZ2B inh: qHTS Assay for Inhibitors of BAZ2B; 360,000 tested, 4.4% active; AID 504333, 2011; Potency, µM (highest dose often 114 µM), without a hit: at the highest dose activity change, negative = inhibition, usual class: inhibitors; AlphaScreen BAZ2B-H3K14Ac peptide displacement; Bromodomain adjacent to zinc finger domain protein 2B (Homo sapiens), Q9UIF8; also: % is scaled to controls: 0 for no effect and ±100 for the full control effect; nearly all actives have a fitted effect of over 60% in size
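AlphaScreen luminescence quantifies BAZ2B engagement of H3K14Ac peptide; the protein and biotinylated peptide are both at 50 nM final, buffer PBS pH 7.4 with 0.01% Tween-20, all steps at room temperature.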
HP1b binding inh: HTS for Inhibitors of HP1-beta Chromodomain Interactions with Methylated Histone Tails. 390,000 tested, 0.56% active. AID 540317, 2011. AlphaScreen HP1-beta / biotin-H3K9me3 peptide binding. Potency, µM (highest dose often 114 µM), inactives show top-dose activity change, negative = inhibition, most hits filed as inhibitors; also: nearly all actives have a fitted effect of over 70% in size
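AlphaScreen: HP1-beta (50 nM) preformed 30 min with biotin-H3(1-18)K9me3 peptide (50 nM) in PBS pH 7.4, 0.01% Tween-20. Compound added for 30 min at RT, then streptavidin donor/nickel chelate acceptor beads (10 ug/mL) for 30 min.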
GLS inh: qHTS for Inhibitors of Glutaminase (GLS); GLS enzymatic activity, qHTS titration; Potency, µM (series often up to 45.5 µM), for inactives: at the highest dose activity change, negative = inhibition, actives largely listed as inhibitors; 410,000 tested, 0.21% active; AID 624170, 2012; also: % is scaled to controls: 0 for no effect and ±100 for the full control effect
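Human kidney-isoform GLS in 45 mM KH2PO4 pH 8.2, 0.02% Tween-20, with compound, started with 1mM L-Glutamine (added stock). Glutamate oxidase/HRP/Amplex red coupled fluorescence read at start and after 30 min at RT.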
JMJD2A Tudor: qHTS Assay for Inhibitors of JMJD2A-Tudor Domain; Lysine-specific demethylase 4A (Homo sapiens), O75164; AlphaScreen JMJD2A-Tudor / H3K4me3 peptide binding; Potency, µM (top dose mostly 114 µM), for inactives: top-dose activity change, negative = inhibition, actives largely listed as inhibitors; 390,000 tested, 4.4% active; AID 504339, 2011; also: % is scaled to controls: 0 for no effect and ±100 for the full control effect; nearly all actives have a fitted effect of over 50% in size
Target sequence (O75164 whole entry, looked up, the tested form may be a part): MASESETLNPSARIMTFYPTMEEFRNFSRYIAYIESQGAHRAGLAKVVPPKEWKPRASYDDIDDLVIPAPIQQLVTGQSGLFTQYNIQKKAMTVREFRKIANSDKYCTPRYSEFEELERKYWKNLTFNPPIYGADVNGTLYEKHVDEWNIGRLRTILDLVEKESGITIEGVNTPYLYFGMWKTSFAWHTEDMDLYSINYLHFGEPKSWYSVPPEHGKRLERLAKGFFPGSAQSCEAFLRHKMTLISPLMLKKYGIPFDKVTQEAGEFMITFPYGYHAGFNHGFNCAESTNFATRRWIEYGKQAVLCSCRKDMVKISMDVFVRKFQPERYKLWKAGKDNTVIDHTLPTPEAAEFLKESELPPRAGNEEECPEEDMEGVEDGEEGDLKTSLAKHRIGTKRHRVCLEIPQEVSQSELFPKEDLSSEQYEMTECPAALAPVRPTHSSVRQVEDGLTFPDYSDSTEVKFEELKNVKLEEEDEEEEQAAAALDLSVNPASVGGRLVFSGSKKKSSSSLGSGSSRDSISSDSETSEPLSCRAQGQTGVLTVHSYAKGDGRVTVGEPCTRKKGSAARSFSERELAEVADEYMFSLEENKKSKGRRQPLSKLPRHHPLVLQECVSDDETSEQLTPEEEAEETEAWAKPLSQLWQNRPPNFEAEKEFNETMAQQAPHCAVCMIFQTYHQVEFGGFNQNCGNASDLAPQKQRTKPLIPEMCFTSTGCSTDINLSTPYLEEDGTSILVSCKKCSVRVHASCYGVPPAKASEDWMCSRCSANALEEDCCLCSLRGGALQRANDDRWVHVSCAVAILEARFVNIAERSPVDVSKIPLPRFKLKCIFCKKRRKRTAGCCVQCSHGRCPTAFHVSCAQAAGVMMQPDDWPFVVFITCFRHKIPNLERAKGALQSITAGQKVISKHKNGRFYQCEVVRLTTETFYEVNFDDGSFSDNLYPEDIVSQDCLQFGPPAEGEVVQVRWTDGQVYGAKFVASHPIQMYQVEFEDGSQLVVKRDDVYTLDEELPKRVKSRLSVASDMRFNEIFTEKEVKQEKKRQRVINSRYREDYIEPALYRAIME
* hit, by the source's call; ? = inconclusive; nt = no result shown; [ ] = another dose, or the depositor's remark. Hits are enriched below; roughly 10% of the tested compounds scored in any of these assays. Calls follow the shape of the dose curve; as a rule, active = well fitted curve in the direction sought with a large enough effect; inconclusive = small, poorly fitted or top-dose-only effect, or another doubt; inactive = no such curve, though single readings can be large; an effect the other way counts as inactive or inconclusive. Potency is read from the fitted curve at half-maximal effect.

SMILES	G9a block	BAZ2B inh	HP1b binding inh	GLS inh	JMJD2A Tudor
O=C(Cc1ccccc1F)Nc1cccc(S(=O)(=O)N2CCOCC2)c1	nt	nt	0.7%	-2.6%	-4.1%
CCOc1ccc(NC(=O)C(CC(=O)O)Cc2ccc(C)cc2)cc1 (stereo not given)	nt	-8.4%	16.6%	1.3%	-12.9%
CSc1ccccc1NC(=O)C1=CC(c2ccc3c(c2)OCO3)=NS(=O)(=O)N1C	-28.7%[59 µM]	-3.1%	22.7%	18.5%	-12.3%
COc1cccc(-c2cc(C(=O)NCCCn3ccnc3)c3ccccc3n2)c1	3.16µM*	?	14.2%	-5.9%	-23.0%
CC1=C(C(=O)N2CCCCCC2)CC(CC(=O)NCCCN(C)C)C(=O)N1Cc1ccc(F)cc1 (stereo not given)	nt	nt	nt	-11.9%	nt
CC(=O)c1cccc(S(=O)(=O)NC(C)C2CC3CCC2C3)c1 (stereo not given)	50.1µM*	-5.2%	12.1%	0.0%	-21.6%
CCN(CC)CCOC(=O)c1ccc(N/C=C(/C#N)c2nc(-c3ccc(OC)cc3)cs2)cc1	11.2µM*	?	?	-21.7%	56.2µM*
CC1=C(C(=O)Nc2ccccc2C)C(c2ccc(C)o2)n2c(s/c(=C/c3ccccc3)c2=O)=N1 (stereo not given)	-50.0%	-28.6%	19.3%	-6.3%	-5.7%
COc1ccc(NC(=O)[C@@H]2O[C@H](CO)[C@H](O)[C@H](O)[C@H]2O)cc1F	nt	nt	nt	5.4%	nt
O=c1/c(=C/c2ccco2)sc2nc(-c3ccccc3Br)nn12	22.4µM*	44.7µM*	8.91µM*	-3.2%	50.1µM*
CCn1c(-c2cc(-c3ccccc3OC)nc3ccccc23)n[nH]c1=S	2.82µM*	-38.9%	22.5%	4.0%	56.2µM*
Fc1ccc(C2c3[nH]c4ccccc4c3CCN2CCCn2cccn2)cc1 (stereo not given)	4.8%[59 µM]	39.8µM*	-18.4%	-1.2%	?
COc1ccc(OC)c(CNC(=O)C2CCN(c3nc4ccccc4nc3C(F)(F)F)CC2)c1	4.9%[59 µM]	-1.3%	20.4%	2.0%	-11.7%
C/C(=N/NC(=O)c1cccs1)c1c(C)[nH]n(-c2nc3ccccc3s2)c1=O	26.3%[59 µM]	6.0%	23.7%	46.9%	-21.3%
CCOCCN1CCN(C(=O)CN2CCCC2=O)CC1	7.94µM*	89.1µM*	8.2%	2.0%	?
O=[N+]([O-])c1ccccc1S(=O)(=O)NC1CC2CCC1C2 (stereo not given)	3.0%	7.6%	24.3%	-3.7%	-19.9%
O=C(Cc1noc2ccccc12)Nc1ccccn1	12.9%[59 µM]	-5.1%	13.9%	-1.7%	-7.0%
Cc1ccc(N=Cc2ccc(O)cc2O)cc1F	10µM*	-35.1%	18.3%	17.0%	-20.7%
CSc1ccc(CCNC(=O)c2sc3ncccc3c2-n2cccc2)cc1	-34.4%[59 µM]	-25.8%	0.1%[57 µM]	0.1%	-29.1%
O=[N+]([O-])c1ccc(N2CCN(c3ccccc3O)CC2)c(Cl)c1	?	?	?	3.1%	-30.1%
Cc1nc(NS(=O)(=O)c2ccccc2C)c2c3c(sc2n1)CCC3	44.7µM*	-9.1%	61.0%	-19.3%	-8.4%
CC[n+]1c(/C=C/N(C)c2ccccc2)n(-c2ccccc2)c2ccc(-c3nc4ccccc4s3)cc21	25.1µM*	-17.9%	-13.3%	27.1%	35.5µM*
CCOC(=O)c1c(C)n(CCNC(C)=O)c2ccc(O)cc12	-3.4%	-2.3%	15.7%	-26.5%	-13.8%
O=C(C[C@@H]1C/C=C\CC[C@H](Cc2ccc(F)cc2)C(=O)OC[C@@H]2CCCN2C1=O)N[C@H](CO)Cc1ccccc1	nt	nt	15.7%	15.2%	-26.7%
CCc1cc2cc(C)cc(C)c2[nH]c1=S	1.41µM*	?	-24.8%	-1.4%	8.91µM*
SMILES	G9a block	BAZ2B inh	HP1b binding inh	GLS inh	JMJD2A Tudor
CN1/C(=C\C(=O)C(F)F)C(C)(C)c2ccccc21	-21.3%	19.2%	44.8%	0.3%	16.3%
COc1ccc(C(=O)/C=C/Nc2ccc(S(=O)(=O)Nc3onc(C)c3C)cc2)cc1	?	?	1.4%	28.9%	?
O=S1(=O)N=C(Nc2nncs2)c2ccccc21	2µM*	56.2µM*	-16.8%	0.6%	?
CCN1CCN(C(=O)CCN(CC(C)C)c2nc(-c3cccs3)nc3ccccc23)CC1	nt	nt	nt	nt	-19.7%
COc1ccc(/C=C2/SC(=S)N(CC(=O)O)C2=O)cc1OCc1ccc(Cl)cc1	nt	?	-18.9%	11.3%	?
CC(C)(C)c1cc(C(=O)N/N=C/c2ccc(-c3ccccc3[N+](=O)[O-])o2)n[nH]1	39.8µM*	?	-23.2%	0.6%	?
O=C(NCCc1nc2ccccc2n1CCCOc1ccccc1)C1CCCCC1	nt	nt	24.0%[57 µM]	nt	-10.8%[57.1 µM]
O=C1NC[C@H](Cc2ccccc2)N(C[C@@H]2CCCN2C[C@H](Cc2ccc(O)cc2)N2C[C@H](Cc3ccccc3)N(CC3CCCCCC3)C(=O)C2=O)C1=O	nt	nt	nt	12.1%	nt
O=C1C(=Cc2ccco2)CCC1=Cc1ccco1	nt	nt	3.55µM*	72.7%	3.16µM*
CN(CC(=O)Nc1c(Cl)cccc1Cl)C(=O)c1ccc2nc[nH]c2c1	?	?	19.3%	-11.3%	-15.6%
CCn1nc(C)c(CNC(=O)c2ccc(OC3CCN(Cc4ccccn4)CC3)cc2)c1C	-5.0%	79.4µM*	11.3%	0.0%	-9.7%
C[C@@H]1Cc2c(O)c(O)cc(O)c2C(=O)O1	-151.1%[59 µM]	?	?	-22.9%	56.2µM*
CCOC(=O)N1CCN(S(=O)(=O)c2ccc(C)cc2)CC1	12.3%	-19.3%	30.3%	-7.1%	-7.7%
O=C(O)/C=C/C(=O)Nc1ccccc1-c1ccccc1NC(=O)/C=C/C(=O)O	10µM*	-1.4%	33.4%	77.7%	79.4µM*
O=c1[nH][nH]c(=S)n1C1CCCCC1	1.12µM*	25.1µM*	3.55µM*	?	2.51µM*
COc1cccc(CN(C)C(=O)c2ccc(S(=O)(=O)Nc3cccc(C)c3C)cc2)c1OC	nt	nt	nt	-4.5%	nt
Cc1onc(-c2c(F)cccc2Cl)c1C(=O)N[C@@H]1C(=O)N2C(C(=O)O)C(C)(C)S[C@H]12 (stereo not given in full)	?	8.5%	21.1%	11.2µM*	-13.1%
O=C1N[C@@H](Cc2cnc[nH]2)C(=O)N2CCC[C@@H]12	20µM*	?	12.5%	-0.1%	-8.6%
O=C1S/C(=C\c2cccs2)C(=O)N1c1ccc(O)cc1	-0.1%	2.0%	19.4%	-15.0%	-16.1%
CCOC(=O)c1c(C)oc2nc(C)nc(N(C)Cc3ccccc3)c12	-31.5%[59 µM]	-11.2%[57.1 µM]	23.1%	3.1%	27.2%
